The values below come from PubChem BioAssay (NCI).

Test systems include BT-549 breast; MDA-MB-435 melanoma; SW-620 colon; MCF7 breast; HCT-116 colon; HCC-2998 colon; KM12 colon.
Common to all, as to experiment: NCI-60 one-dose screen, 48 h (100 = growth as untreated, 0 = no growth, -100 = all killed)
Conditions in all cases: 10 µM unless noted

About 83,000 compounds went through this panel and 20% of them were active in at least one assay; those are over-represented in the sample as a whole.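 Each cell line was grown in a 96-well plate and treated with one concentration of compound for 48 hours. Values below 10 were considered active.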 Values without a mark were called inactive. The source made the active and inactive calls.

On to `CCN(CC)CCCCCCCNc1cc(OC)cc2c(C)ccnc12`, for which the growth with BT-549 breast was 82.6%; in the assay with MDA-MB-435 melanoma, 98.6%; in the assay with SW-620 colon it was 88.6%; in the assay on MCF7 breast, 27.2%; with HCT-116 colon, 70.9%; in the assay on HCC-2998 colon it was 90.9%. Further, the growth in the assay with KM12 colon is 89.9%.
In the case of `Fc1cnccc1-c1nc2ccc3[nH]ncc3c2c2c1CCCC2`, the growth with BT-549 breast was 16.1%; in the assay with MDA-MB-435 melanoma it was 10.4%; in the assay with SW-620 colon, 14.6%; with MCF7 breast, 34.7%; in the assay on HCT-116 colon it was 7.21% (active); in the assay on HCC-2998 colon, 37.5%. Besides, the growth in the assay on KM12 colon is 18.4%.
For the compound `Cc1ccc(S(=O)(=O)NC(CCC(=O)Nc2ccc(Cl)cc2)C(=O)Nc2ccc(Cl)cc2)cc1` (stereo not given), the growth in the assay with BT-549 breast is 27.3%; in the assay on MDA-MB-435 melanoma it was 38.4%; with SW-620 colon, 31.1%; with MCF7 breast it was 30%; in the assay with HCT-116 colon, 23.8%; in the assay with HCC-2998 colon, 23.5%. In addition, the growth in the assay on KM12 colon was 12.8%.
Turning to `O=C(CCc1nc2sc3c(c2c(=O)[nH]1)CCC3)NCc1cn(-c2ccccc2)nc1-c1ccccc1`, the growth with BT-549 breast is 95.6%; in the assay on SW-620 colon it was 28.7%; with MCF7 breast, 34.1%; with HCT-116 colon, -27.1% (active); with HCC-2998 colon, 87.5%; in the assay on KM12 colon, 85.3%.
`O=[N+]([O-])c1cccc(N=C(Nc2cccc([N+](=O)[O-])c2)c2ccccc2)c1`: the growth is 82% in the assay with BT-549 breast; 78.4% in the assay on MDA-MB-435 melanoma; 101% with SW-620 colon; 68.9% with MCF7 breast; 58.1% in the assay on HCT-116 colon; 93.2% in the assay on HCC-2998 colon. In addition, the growth in the assay on KM12 colon was 84.2%.
Consider `O=C(Nc1cccc(Cl)c1)Nc1cc(C(F)(F)F)ccc1Cl`, for which the growth is 25.8% with BT-549 breast; 8.14% (active) in the assay with MDA-MB-435 melanoma; -16.1% (active) in the assay with SW-620 colon; 16.1% in the assay with MCF7 breast; -13.3% (active) in the assay with HCT-116 colon; 13.2% in the assay on HCC-2998 colon. In the assay on KM12 colon, the growth is -45.1% (active).
Consider `COc1c(B(O)O)cccc1-c1nc2c(F)cc3n[nH]c(C)c3c2c2c1CCCC2`, for which the growth in the assay with BT-549 breast was 21.2%; in the assay on MDA-MB-435 melanoma it was 21.2%; in the assay on SW-620 colon it was 15.3%; with MCF7 breast, 15%; in the assay with HCT-116 colon, 10.5%; in the assay on HCC-2998 colon, 51.7%. The growth in the assay on KM12 colon is 20.5%.
Turning to `O=C(C=P(c1ccccc1)(c1ccccc1)c1ccccc1)CCl`, the growth in the assay with BT-549 breast was -11.3% (active); in the assay with MDA-MB-435 melanoma, -98.6% (active); with SW-620 colon it was -50.7% (active); in the assay with MCF7 breast it was -16.6% (active); in the assay with HCT-116 colon, -70.2% (active); with HCC-2998 colon, -21.6% (active). Further, the growth in the assay on KM12 colon is 1.36% (active).
With `O=S(=O)(NCC[C@@H]1C[C@H]1c1ccc2ccccc2c1)c1ccc(C(F)(F)F)cc1`, the growth in the assay on BT-549 breast is 92.5%; in the assay on SW-620 colon, 98.6%; in the assay with MCF7 breast it was 91.1%; with HCT-116 colon, 88%; in the assay on HCC-2998 colon, 101%; in the assay on KM12 colon, 95.2%.
For the compound `O=c1cc(N2CCOCC2)oc2c(-c3ccc4c(c3)OCCO4)csc12`, the growth with BT-549 breast was 5.39% (active); in the assay with MDA-MB-435 melanoma, 14.7%; in the assay on SW-620 colon, 37.6%; in the assay with MCF7 breast, 7.92% (active); in the assay with HCT-116 colon it was 14.4%; in the assay with HCC-2998 colon, 33.2%. Moreover, the growth in the assay with KM12 colon was 31.7%.
As to `O=C1Nc2ccccc2/C1=C/c1c[nH]c2ccccc12`, the growth with BT-549 breast is 73.5%; in the assay with MDA-MB-435 melanoma it was 92.3%; with SW-620 colon, 100%; with MCF7 breast, 63.2%; in the assay with HCT-116 colon it was 79.2%; in the assay on HCC-2998 colon, 98.6%. Moreover, the growth with KM12 colon was 23.1%.
Turning to `Oc1ccc(CCCCCCc2ccc(O)cc2)cc1`, the growth is 50.3% in the assay on BT-549 breast; 71.4% in the assay with MDA-MB-435 melanoma; 58.1% with SW-620 colon; 35.9% in the assay with MCF7 breast; 66.8% in the assay with HCT-116 colon; 92.3% with HCC-2998 colon. The growth with KM12 colon is 59%.
With `COc1ccc(-c2cn(-c3cccc(C(=O)/C=C/c4ccc(O)c(OC)c4)c3)c(=O)[nH]2)cc1`, the growth was 4.04% (active) in the assay with BT-549 breast; 20.5% in the assay with MDA-MB-435 melanoma; 15.2% in the assay on MCF7 breast; -35.4% (active) with HCT-116 colon; 17.5% in the assay on HCC-2998 colon; -58.7% (active) in the assay with KM12 colon.
For `Nc1nc2ccc([C@@H]3Nc4ccc5[nH]ncc5c4[C@H]4[C@H]5CCC(C5)[C@H]43)cc2s1`, the growth was 36.7% with BT-549 breast; -3.94% (active) with SW-620 colon; -0.0226% (active) in the assay on MCF7 breast; 12.1% in the assay on HCT-116 colon; 49.3% with HCC-2998 colon; 3.63% (active) in the assay with KM12 colon.
As for `Clc1cn2cc(-c3ccc(Cl)c(Cl)c3Cl)nc2s1`, the growth in the assay on BT-549 breast was 129%; in the assay on MDA-MB-435 melanoma, 88.1%; with SW-620 colon it was 111%; with MCF7 breast, 87.8%; in the assay on HCT-116 colon, 96.9%; in the assay on HCC-2998 colon, 106%. In addition, the growth in the assay with KM12 colon is 111%.
As for `CCc1ccc2c(c1)N(CCO)C1=C(C(=O)OC1)C2c1cccc(Br)c1` (stereo not given), the growth in the assay with BT-549 breast was 46.6%; in the assay with SW-620 colon it was 26.8%; in the assay with MCF7 breast it was 21.1%; in the assay on HCT-116 colon, 26.9%; in the assay with KM12 colon, 19.2%.
With `Cc1cc(N=Nc2ccc(-c3ccc(N=Nc4ccc(O)c(C(=O)O)c4)cc3)cc2)c(N)c(N=Nc2ccc(C(=O)O)cc2)c1N`, the growth is 67.3% in the assay on BT-549 breast; 99.5% in the assay with MDA-MB-435 melanoma; 95.6% in the assay with SW-620 colon; 97.6% in the assay on MCF7 breast; 65.5% in the assay on HCT-116 colon; 87.7% with HCC-2998 colon. Moreover, the growth with KM12 colon was 92.1%.
Turning to `Nc1ccc(N(O)/C=C2\C=CC=CC2=O)cc1N`, the growth in the assay on BT-549 breast was 103%; with MDA-MB-435 melanoma, 97.7%; in the assay with SW-620 colon, 105%; with MCF7 breast, 115%; with HCT-116 colon, 85.1%; in the assay with HCC-2998 colon, 93.4%. In addition, the growth in the assay with KM12 colon was 83.3%.
Take `NS(=O)(=O)c1ccc(N2N=C(c3cccs3)CC2c2ccccc2O)cc1` (stereo not given): the growth with BT-549 breast was -15.4% (active); with MDA-MB-435 melanoma, -41.1% (active); in the assay with SW-620 colon, 19.3%; in the assay with MCF7 breast, 4.97% (active); with HCT-116 colon it was 3.06% (active); with HCC-2998 colon it was -8.11% (active). Moreover, in the assay on KM12 colon, the growth was -15.8% (active).
As for `O=C(C(=O)c1cccnc1)c1cccnc1`, the growth in the assay with MDA-MB-435 melanoma was 119%; in the assay with SW-620 colon, 103%; in the assay with MCF7 breast, 97.5%; in the assay with HCT-116 colon, 99.8%; in the assay with HCC-2998 colon, 99.1%; in the assay on KM12 colon it was 108%.
Turning to `Fc1[nH]nc2ccc([C@@H]3Nc4ccc5[nH]ncc5c4[C@H]4C5CCC(C5)[C@@H]34)cc12` (stereo not given in full), the growth is 53.2% in the assay with BT-549 breast; 23.9% in the assay on SW-620 colon; 21.2% with MCF7 breast; 21% with HCT-116 colon; 58.2% in the assay on HCC-2998 colon; 20.7% in the assay with KM12 colon.
For `COc1ccc(-c2nnc(SCC(=O)Nc3ccc(C(=O)/C=C/c4ccc(Cl)cc4)cc3)n2-c2ccccc2)cc1`, the growth in the assay on BT-549 breast is 84.6%; with MDA-MB-435 melanoma, 105%; in the assay with SW-620 colon, 101%; in the assay with MCF7 breast, 95.3%; with HCT-116 colon, 76%; in the assay on HCC-2998 colon, 103%. Also, the growth with KM12 colon is 98.2%.
Regarding `Cc1ccc2cc3c(NC(=O)c4cccnc4)nn(C)c3nc2c1`, the growth in the assay on BT-549 breast was 97.4%; with MDA-MB-435 melanoma it was 95.5%; in the assay on SW-620 colon, 92.5%; with MCF7 breast, 81.6%; in the assay with HCT-116 colon it was 86.2%; in the assay on HCC-2998 colon it was 91%. Also, in the assay with KM12 colon, the growth was 85.6%.
On to `CCCCn1c(-c2ccc(F)cc2)nc2cc(OC)c(OC)cc2c1=O`, for which the growth is 101% with MDA-MB-435 melanoma; 98.3% in the assay with SW-620 colon; 88.2% in the assay with MCF7 breast; 67.3% in the assay on HCT-116 colon; 103% in the assay with HCC-2998 colon; 95.8% with KM12 colon.
For `O=C(C(Br)C(Br)c1ccccc1)C(Br)C(Br)c1ccccc1` (stereo not given), the growth in the assay with BT-549 breast was -82.8% (active); with SW-620 colon, -71.1% (active); with MCF7 breast, -19.2% (active); in the assay on HCT-116 colon, -99.5% (active); with HCC-2998 colon, -8.59% (active); with KM12 colon, -63.3% (active).
As for `NC(N)=N/N=C/c1ccccc1`, the growth with BT-549 breast was 102%; in the assay with MDA-MB-435 melanoma it was 93.6%; with SW-620 colon, 104%; in the assay with MCF7 breast, 93%; in the assay with HCT-116 colon it was 92.8%; with HCC-2998 colon it was 98.1%. The growth in the assay on KM12 colon was 103%.
Regarding `Cc1c(C)c(C)c([N+](=O)[O-])c([N+](=O)[O-])c1C`, the growth was 101% in the assay with BT-549 breast; 88.6% in the assay on MDA-MB-435 melanoma; 106% with SW-620 colon; 97% in the assay with MCF7 breast; 109% in the assay on HCT-116 colon; 103% in the assay with HCC-2998 colon. Moreover, in the assay with KM12 colon, the growth is 98.1%.
Turning to `O=C(NC1CC1)c1ccc(-c2nc3ccc4[nH]ncc4c3c3c2CCCC3)cc1`, the growth was 29.5% with BT-549 breast; 11.5% in the assay with MDA-MB-435 melanoma; 18.7% in the assay on SW-620 colon; 38.6% with MCF7 breast; 17% in the assay on HCT-116 colon; 51.1% with HCC-2998 colon. In the assay on KM12 colon, the growth was 24.4%.
As for `C#CC[C@@H]1C[C@]2(C)[C@H]3CC[C@@H]4[C@H]5C(C(=C)C)CC[C@]5(C(=O)NCCCCCCCCN)CC[C@@]4(C)[C@]3(C)CC[C@H]2C(C)(C)[C@H]1OC(C)=O` (stereo not given in full), the growth is 97.5% with BT-549 breast; 76.5% in the assay with MDA-MB-435 melanoma; -2.59% (active) in the assay with SW-620 colon; -18.9% (active) with MCF7 breast; -88.5% (active) in the assay on HCT-116 colon; 91.1% with HCC-2998 colon. In addition, in the assay on KM12 colon, the growth was 61.9%.
With `CC(=O)c1nn(-c2ccccc2)/c(=N\N=C\c2coc3ccc(F)cc3c2=O)s1`, the growth is 105% in the assay on BT-549 breast; 103% with MDA-MB-435 melanoma; 98.7% in the assay with SW-620 colon; 90.3% in the assay with MCF7 breast; 96% in the assay with HCT-116 colon; 111% in the assay with HCC-2998 colon. For the same compound, the growth in the assay on KM12 colon was 101%.
